Calls of active or inactive are those of the source. The rule behind the calls is not given here.

In this assay the target is Pantothenate synthetase (Mycobacterium tuberculosis (strain ATCC 25618 / H37Rv)) (UniProt P9WIL5). As to the kind of experiment: Coupled enzyme confirmation of inhibitors against recombinant Mtb PanC (AID 375).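 Note: 0% = full reaction with vehicle and 100% = no enzyme background.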 As to conditions: coupled enzyme assay; at 10 µM, active compounds read high.
Chain of Pantothenate synthetase (Mycobacterium tuberculosis (strain ATCC 25618 / H37Rv)) (P9WIL5 whole entry, looked up): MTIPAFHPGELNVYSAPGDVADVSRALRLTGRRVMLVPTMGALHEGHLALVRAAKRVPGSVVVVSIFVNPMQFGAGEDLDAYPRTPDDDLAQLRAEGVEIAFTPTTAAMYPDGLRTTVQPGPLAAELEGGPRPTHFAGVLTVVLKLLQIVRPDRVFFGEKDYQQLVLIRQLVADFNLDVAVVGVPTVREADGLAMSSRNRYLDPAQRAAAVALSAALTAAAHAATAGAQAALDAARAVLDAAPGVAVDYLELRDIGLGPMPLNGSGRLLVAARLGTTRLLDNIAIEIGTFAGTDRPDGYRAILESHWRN
As for `CSc1nc(C)cc(Oc2ccc(=O)n(C)n2)n1`, the inhibition is 0% (inactive). For the compound `N#Cc1c(N2C(=O)C3C4C=CC(C4)C3C2=O)sc2c1CCC2` (stereo not given), the inhibition was 0% (inactive). For `Cc1c(Cl)cccc1NC(=O)CCN1CCCCCC1`, the inhibition was 0% (inactive). For the compound `Cc1onc(-c2ccccc2)c1C(N)=O`, the inhibition was 0% (inactive). The same measure for `Cn1c(=O)[nH]c(=O)c2[nH]c(NCCCN3CCOCC3)nc21`: 0% (inactive). With `CC(C)N(C=O)C1(C(=O)NC2CCCCC2)CCCCC1`, the inhibition was 4% (inactive). As for `COc1ccccc1Nc1nc(N)nc(CN2CCN(c3ccccc3F)CC2)n1`, the inhibition was 0% (inactive). In the case of `CCC(=O)N1CCCc2cc(S(=O)(=O)N3CCCc4ccccc43)ccc21`, the inhibition is 4% (inactive). Regarding `CCOC(=O)c1ccc(NC(=O)CCNc2c(N3CCCC3)c(=O)c2=O)cc1`, the inhibition was 0% (inactive). The same measure for `O=C1CS/C(=N\C(=O)N2c3ccccc3Sc3ccccc32)N1`: 0% (inactive); for `O=C(NC1CCCc2ccccc21)C1CCN(c2nnc(-n3cccc3)s2)CC1` (stereo not given): 0% (inactive); for `COc1ccc(CCNC(=O)CSc2nnnn2-c2ccccc2OC)cc1OC`: 5% (inactive). The same measure for `CN(C(=O)COc1cc(=O)n(C)c2ccccc12)c1ccc(Br)cc1`: 0% (inactive); for `c1ccc(N2CCN(Cc3cn4cccnc4n3)CC2)cc1`: 3% (inactive); for `CC(=O)n1cc(-c2ccncc2)c2ccccc21`: 0% (inactive).

For the compound `CC1(CC(=O)O)C(=O)N=C2C=CC=CN21` (stereo not given), the inhibition is 0% (inactive).

With `COc1ccc(CNc2oc(COc3ccccc3Cl)nc2C#N)cc1`, the inhibition is 0% (inactive). With `CCCNC(=O)c1c(N)n(-c2cc(OC)cc(OC)c2)c2nc3ccccc3nc12`, the inhibition is 8% (inactive). Consider `CCn1c(CCNC(=O)c2cccs2)nnc1SCC(=O)c1ccc(OC)cc1`, for which the inhibition was 0% (inactive). As for `COc1cccc(-c2nc(CS(=O)(=O)CC(=O)N3CCN(c4ccccn4)CC3)c(C)o2)c1`, the inhibition is 5% (inactive). `CN=C(Nc1cc(C)nn1-c1ccccc1)c1ccccc1`: the inhibition was 0% (inactive).

Regarding `Cc1ccc(NC2c3ncccc3C(=O)N2C2CCCCC2)cc1C` (stereo not given), the inhibition is 0% (inactive).

For the compound `CN(Cc1nc(-c2ccncc2)no1)S(=O)(=O)c1ccccc1`, the inhibition is 6% (inactive). Regarding `CCCN1CCN(CCCNC(=O)Cn2nc(-c3ccc(Cl)cc3)ccc2=O)CC1`, the inhibition was 0% (inactive). Turning to `CCOC(=O)c1ccccc1NC(=O)c1cc2sccc2n1C`, the inhibition was 2% (inactive). For `O=C(CSc1nnc(-c2ccc(Br)cc2)n1C1CCCCC1)N1CCCC1`, the inhibition was 2% (inactive). Turning to `COc1ccc(/C(O)=C2\C(=O)C(=O)N(c3cc(C)on3)C2c2ccccc2OC)cc1` (stereo not given), the inhibition was 0% (inactive). `CNc1ccc(C(O)(C(F)(F)F)C(F)(F)F)cc1C(O)(C(F)(F)F)C(F)(F)F`: the inhibition was 0% (inactive). In the case of `N#CC(C(=O)c1ccco1)c1ccccn1` (stereo not given), the inhibition was 3% (inactive).

Turning to `CCOC(=O)c1cc(-c2ccco2)nc2c1c(C)nn2CCC#N`, the inhibition is 0% (inactive). The same measure for `COc1ccc(S(=O)(=O)N2CCN(c3ccc(C)cc3C)CC2)cc1OC`: 3% (inactive); for `Cc1ccc2[nH]c(=O)c(CN(CCc3ccccc3)Cc3nnnn3CC3CCCO3)cc2c1` (stereo not given): 2% (inactive). In the case of `COc1ccc(S(=O)(=O)NCC(c2cccnc2)N2CCN(c3ccc(F)cc3)CC2)cc1C` (stereo not given) it was 0% (inactive).

Turning to `COC(=O)c1ccc(N2C(=O)CC(N3CCN(C(=O)c4ccco4)CC3)C2=O)cc1` (stereo not given), the inhibition was 0% (inactive). In the case of `COc1ccccc1C(=O)N1CCN=C1SCc1cccnc1`, the inhibition is 0% (inactive). `CCOC(=O)Nc1sc(=S)n(C)c1C`: the inhibition was 9% (inactive). As to `Cc1ccc(NC(=O)c2ccco2)c(NC(=O)c2cccs2)c1`, the inhibition is 0% (inactive). Take `c1ccc(C2(Cn3ccc4ccccc43)OCCO2)cc1`: the inhibition was 0% (inactive). For `CC1(C)O[C@@H]2C[C@H]3[C@@H]4C[C@H](F)C5=CC(=O)C=C[C@]5(C)[C@@]4(F)[C@@H](O)C[C@]3(C)[C@]2(C(=O)CO)O1`, the inhibition is 1% (inactive).

Turning to `CCOc1cc(C(=O)N(C)c2ccccc2)cc(OCC)c1OCC`, the inhibition was 1% (inactive).

What is called inhibition is the relative decrease from the control value, in per cent.
